These results are taken from PubChem BioAssay (Tox21).

Values without a mark were called inactive. A call without a number means that no potency is given here. Active and inactive are the calls of the source. Calls follow the shape of the dose curve; as a rule, active = well fitted curve in the direction sought with a large enough effect in the repeat runs; inconclusive = weak or mixed curves; inactive = flat fitted curve, though single readings scatter.

The experiment is described as follows: qHTS assay to test for compound auto fluorescence at 460 nm (blue) in HepG2 cell free culture (AID 720685). The following applies: Cell-free culture medium, blue autofluorescence 405/460 nm; series mostly up to 91.3 µM; fluorescence, % of fluorescent control: at the top concentration. An excerpt:
U.S. Tox21 Program National Center for Advancing Translational Sciences [NCATS] NIH Chemical Genomics Center [NCGC] U.S. Environmental Protection Agency [EPA] National Institutes of Environmental Health Sciences [NIEHS] National Toxicology Program [NTP] U.S. Food and Drug Administration [FDA] Tox21 Assay Overview: Compound auto fluorescence often interferes with screening of the compound library against various biological targets and signaling pathways. Some of these compounds may have fluorophoric properties. Such properties may interfere with the assay outputs resulting in false positives and/or negatives. To decrease such complications and ensure the compound activities are relevant in terms of biological response, the Tox21 10K compound library was screened for auto fluorescence. From the fluorophores used as reporter signals in our screening assays, the auto fluorescence equivalencies of compounds against three fluorophores have been evaluated: Triamterene, Fluorescein and Rose Bengal sodium for blue, green and red fluorescence, respectively. The fluorescence intensities were measured using Excitation/Emission wavelengths at 405/460nm, 485/535nm and 540/590nm for blue, green and red labels, respectively. This assay includes the blue fluorescence data.
Tox21 Assay Protocol Summary: 5 uL of culture medium (MEM containing 10% FBS) per well was dispensed into black wall/clear bottom 1536-well plates using a Multidrop Combi Dispenser (ThermoFisher Scientific, Waltham, MA). After 23 nL compound or DMSO vehicle was transferred into assay plate by a pintool work station (Kalypsys, San Diego, CA), fluorescence intensities in the assay plates were measured by an Envision (PerkinElmer, Shelton, CT) plate reader using three labels for measuring blue, green and red fluorescence at […] 460, 535 and 590nm respectively.
Regarding `O=C(O)c1cccc(C(=O)O)c1`, the Potency entry was “inactive”.
Regarding `CNCCC(Oc1ccc(C(F)(F)F)cc1)c1ccccc1` (stereo not given), the Potency result is “inactive”.
For `CC(=O)N[C@@H](CS)C(=O)O`, the Potency result is “inactive”.
Consider `Oc1c(Cl)cc(Cl)cc1Sc1cc(Cl)cc(Cl)c1O`, for which the Potency entry is “inactive”.
Turning to `CCCN[C@H]1CCc2nc(N)sc2C1`, the Potency result was “inactive”.
As to `CC(C)(C)NCC(O)c1cc(O)cc(O)c1` (stereo not given), the “fluorescence, % of fluorescent control” value is 0.954% [at 46 µM].
Take `Nc1cc(S(=O)(=O)O)cc2cc(S(=O)(=O)O)cc(O)c12`: the “fluorescence, % of fluorescent control” value was 0.42%.
Take `O=C(OCc1ccccc1)c1ccc(O)cc1`: the Potency result is “inactive”.
Regarding `COc1ccc(CCN(C)CCCC(C#N)(c2ccc(OC)c(OC)c2)C(C)C)cc1OC` (stereo not given), the Potency result is “inactive”.
On to `CC(C)(C)c1ccccc1`, for which the “fluorescence, % of fluorescent control” value was 0.0284%.
`COc1ccc(CCN2CCC(Nc3nc4ccccc4n3Cc3ccc(F)cc3)CC2)cc1`: the Potency result was “inactive”.
As to `Cc1cccc2n[nH]nc12`, the Potency entry is “inactive”.
Same read-out and setting: the value for `CCCCCCCCCCCCCC[P+](CCCC)(CCCC)CCCC` was “inactive”; that for `CN(C)c1ccc(C(=C2C=CC(=[N+](C)C)C=C2)c2ccccc2)cc1` was “inactive”.
Still for that read-out and setting: the value for `C=CS(=O)(=O)O` was “inactive”; that for `CC1=CC(=O)c2ccccc2C1=O` was “inactive”.
On the same count and under the same terms, the result for `CCCCOCCOC(=O)c1ccccc1C(=O)OCCOCCCC` reads “inactive”; that for `CC(C)(c1ccccc1)c1ccc(Nc2ccc(C(C)(C)c3ccccc3)cc2)cc1`, “inactive”.
Turning to `O=C(O[C@@H]1Cc2c(O)cc(O)cc2O[C@@H]1c1cc(O)c(O)c(O)c1)c1cc(O)c(O)c(O)c1`, the Potency entry is “inactive”.
Regarding `CC(=O)C1=C(C)[C@@H]2C[C@@]3(C1)[C@H](C)CC[C@H]3C2(C)C`, the Potency result is “inactive”.
As for `C=CC(=O)OCCCCCCCC`, the “fluorescence, % of fluorescent control” value is 0.188%.
In the case of `CC(N)=O`, the “fluorescence, % of fluorescent control” value was -0.077% [at 203 µM].
Regarding `CCOC(=O)C(C)C(C)=O` (stereo not given), the “fluorescence, % of fluorescent control” value is 0.221%.
For `CCCCCCCCCCCC[N+](C)(C)C`, the Potency result was “inactive”.
The same measure, in the same setting: the value for `NC(=Nc1ccccc1)Nc1ccccc1` was “inactive”; that for `CC[C@H]1CN2CCc3cc(OC)c(OC)cc3[C@@H]2C[C@@H]1C[C@H]1NCCc2cc(OC)c(OC)cc21` was “inactive”; that for `C=C(C)C(=O)O` was “inactive”.
In the case of `CC(C)CCOC(=O)c1ccc(N(C)C)cc1`, the “fluorescence, % of fluorescent control” value is -0.146% [at 46 µM].
Consider `OCCOCCN1CCN(C(c2ccccc2)c2ccc(Cl)cc2)CC1` (stereo not given), for which the Potency result was “inactive”.
Consider `CC(C(O)c1ccc(O)cc1)N1CCC(Cc2ccccc2)CC1` (stereo not given), for which the “fluorescence, % of fluorescent control” value is 0.107% [at 46 µM].
Consider `CCc1cc(C(C)(C)C)c(O)c(C(C)(C)C)c1`, for which the Potency entry is “inactive”.
As for `[Cl][In]([Cl])[Cl]`, the Potency result is “inactive”.
As to `C/C=C/c1ccc(OCC)c(O)c1`, the “fluorescence, % of fluorescent control” value was 0.113%.
For the compound `CC(C)CCCCCCc1ccc(O)cc1`, the Potency result was “inactive”.
As for `CC(=O)OCCOCCOCCOC(C)=O`, the Potency result was “inactive”.
For the compound `CCC[C@H](N[C@@H](C)C(=O)N1[C@H](C(=O)O)C[C@@H]2CCCC[C@@H]21)C(=O)OCC`, the “fluorescence, % of fluorescent control” value was 0.0405% [at 46 µM].
Take `CN(C)c1ccc2nc3ccc(=[N+](C)C)cc-3sc2c1`: the Potency entry is “inactive”.
Consider `CCn1cc(C(=O)O)c(=O)c2cc(F)c(N3CCNC(C)C3)c(F)c21` (stereo not given), for which the Potency entry is “inactive”.
Take `CC(=O)OCC1=C(C(=O)O)N2C(=O)[C@@H](NC(=O)Cc3cccs3)[C@H]2SC1`: the “fluorescence, % of fluorescent control” value is 1.57% [at 46 µM].
For `Nc1nc(=S)c2[nH]cnc2[nH]1`, the Potency result was “inactive”.
